Structures can show the parent of a compound that is named as a salt. ± gives the standard deviation or the standard deviation of the averaged measurements.

These results are taken from the supplement of paper PMC7366291.

Conditions in all cases: 25 µM; exposure: 24-48 hpf
Experiment [1] concerns Danio rerio Tg(wt1b:EGFP) embryo, pronephros. The experiment can be described thus: glomerular separation, fold change vs DMSO control; higher = glomeruli further apart (abnormal). The procedure, abridged: (§1)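 In HEPES-buffered E3 with 0.003% PTU and 0.5% DMSO, dechorionated Tg(wt1b:EGFP) zebrafish embryos were exposed to 25 μM compound from 24 to 48 hpf at 28.5°C. Pronephroi were then imaged dorsally at 470 nm in 10 z-slices, in 96-well plates filled with agarose. On maximum projections, a Fiji macro turned 16 manually placed reference points into distances and angles, and values more than 2 SD from the feature mean were excluded. Features are fold changes relative to the mean of DMSO-treated embryos from the same day.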

The test system is the same in experiment [2]. The experiment is described as follows: glomerular width (mean of left and right), fold change vs DMSO control; higher = wider glomerulus. The procedure, abridged:
as §1

Experiment [3] has the same test system. The experiment can be described thus: fraction of imaged embryos annotated as normal kidney; higher = less nephrotoxic; extreme values may be limits of the assay. In a few lines: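 Dechorionated Tg(wt1b:EGFP) zebrafish embryos were incubated with 25 μM compound in 0.5% DMSO, 5 mM HEPES-buffered E3 and 0.003% PTU from 24 to 48 hpf at 28.5°C. Pronephroi were then imaged by widefield fluorescence, and the fraction of embryos per treatment assigned by hand to the normal-kidney category is given.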

Experiment [4] has the same test system. The experiment can be described thus: pronephric angle neck segment to proximal convoluted tubule (mean of left and right), fold change vs DMSO control; higher = larger pronephric angle. In a few lines:
as §1

In turn, `CCN(CC)CCCC(C)Nc1ccnc2cc(Cl)ccc12` (stereo unspecified) [Chloroquine diphosphate] came in with a glomerular separation in experiment [1] of 1.16 ± 0.51. Also, in experiment [2], the glomerular width worked out at 0.959 ± 0.049. Further, the “fraction of imaged embryos annotated as normal kidney” value (shortened to “fraction of imaged embryos annotated”) in experiment [3] came to 1. Besides, the “pronephric angle neck segment” value in experiment [4] is 0.991 ± 0.019.

In experiment [1], `Cc1[nH]c(=O)c(C#N)cc1-c1ccncc1` [Milrinone] returned a glomerular separation of 1.13 ± 0.36. The compound also returned a glomerular width in experiment [2] of 1.01 ± 0.047. Moreover, the “fraction of imaged embryos annotated” value in experiment [3] was 0.917. In addition, in experiment [4], the “pronephric angle neck segment” value worked out at 0.9759 ± 0.0011.

In turn, `CCN(CCCc1ccccc1)CCCc1ccccc1` [Alverine citrate salt] had a glomerular separation in experiment [1] of 0.843 ± 0.21. The glomerular width in experiment [2] was 1.02 ± 0.044. In experiment [3], the “fraction of imaged embryos annotated” value was 0.75. Moreover, the “pronephric angle neck segment” value in experiment [4] came out at 0.942 ± 0.035.

`CC(C(=O)O)c1ccc2c(c1)Cc1cccnc1O2` (stereo unspecified) [Pranoprofen] came in with a glomerular separation in experiment [1] of 0.724 ± 0.18. The same compound returned a glomerular width in experiment [2] of 0.956 ± 0.035. Besides, the “fraction of imaged embryos annotated” value in experiment [3] was 0.583. Also, the “pronephric angle neck segment” value in experiment [4] was found to be 1.049 ± 0.01.

`COc1ccc(C(=O)c2ccccc2O)c(O)c1` [Dioxybenzone] gave a glomerular separation in experiment [1] of 2.57 ± 1.9. This compound also gave a glomerular width in experiment [2] of 0.84 ± 0.044. Besides, the “fraction of imaged embryos annotated” value in experiment [3] was found to be 0.417. Moreover, in experiment [4], the “pronephric angle neck segment” value worked out at 1.09 ± 0.018.

The compound `CC(C)c1ccc2oc3nc(N)c(C(=O)O)cc3c(=O)c2c1` [Amlexanox] returned a glomerular separation in experiment [1] of 1.84 ± 0.69. Further, in experiment [2], the glomerular width is 1.04 ± 0.036. In experiment [4], the “pronephric angle neck segment” value turned out to be 0.955 ± 0.017.

With `COCCCC/C(=N\OCCN)c1ccc(C(F)(F)F)cc1` [Fluvoxamine maleate], the glomerular separation in experiment [1] amounted to 1.05 ± 0.39. Besides, in experiment [2], the glomerular width worked out at 0.91 ± 0.015. The “fraction of imaged embryos annotated” value in experiment [3] was 1. Also, the “pronephric angle neck segment” value in experiment [4] turned out to be 0.996 ± 0.018.

Consider `CC(C)CC(=O)N[C@H](C(=O)N[C@H](C(=O)N[C@@H](CC(C)C)[C@@H](O)CC(=O)N[C@@H](C)C(=O)N[C@@H](CC(C)C)[C@@H](O)CC(=O)O)C(C)C)C(C)C` [Pepstatin A], for which the glomerular separation in experiment [1] was found to be 0.947 ± 0.11. Moreover, the glomerular width in experiment [2] turned out to be 1.03 ± 0.012. Besides, in experiment [3], the “fraction of imaged embryos annotated” value was found to be 0.818. The “pronephric angle neck segment” value in experiment [4] came to 1.01 ± 0.041.

As to `CCOc1ccc2nc(S(N)(=O)=O)sc2c1` [Ethoxzolamide], the glomerular separation in experiment [1] was determined as 2.05 ± 1.5. This compound also had a glomerular width in experiment [2] of 1.08 ± 0.0034. In addition, the “pronephric angle neck segment” value in experiment [4] is 1.2306 ± 0.00079.

Regarding `CN[C@@H]1[C@@H](O[C@H]2O[C@H](CO)[C@@H](N)[C@H](O)[C@H]2O)OC2C[C@@H](N)[C@@H](O[C@H]3[C@H](O)[C@@H](O)[C@H](N)C[C@@H]3N)OC2[C@@H]1O` (stereo partly specified) [Apramycin], the glomerular separation in experiment [1] is 1.1 ± 0.44. This compound also had a glomerular width in experiment [2] of 0.977 ± 0.021. Further, the “fraction of imaged embryos annotated” value in experiment [3] came to 0.75. Moreover, the “pronephric angle neck segment” value in experiment [4] was 0.9506 ± 0.0069.

In experiment [1], `NC(=O)C(c1ccccc1)(c1ccccc1)[C@@H]1CCN(CCc2ccc3c(c2)CCO3)C1` [Darifenacin hydrobromide] yielded a glomerular separation of 0.963 ± 0.39. This compound also returned a glomerular width in experiment [2] of 1.09 ± 0.019. The “pronephric angle neck segment” value in experiment [4] amounted to 1 ± 0.029.

In experiment [1], `CC(=O)O[C@]1(C(C)=O)CC[C@H]2[C@@H]3C=C(Cl)C4=CC(=O)CC[C@]4(C)[C@H]3CC[C@@]21C` [Chlormadinone acetate] gave a glomerular separation of 1.26 ± 0.62. In experiment [2], this compound yielded a glomerular width of 0.909 ± 0.053. For the same compound, the “fraction of imaged embryos annotated” value in experiment [3] stood at 0.636. Moreover, in experiment [4], the “pronephric angle neck segment” value was 1.17 ± 0.093.

Compound `COc1cc(C)nc(-n2nc(C)cc2OC)n1` [Epirizole] returned a glomerular separation in experiment [1] of 1.39 ± 0.73. In experiment [2], this compound displayed a glomerular width of 0.957 ± 0.021. Moreover, in experiment [3], the “fraction of imaged embryos annotated” value was found to be 0.75. The “pronephric angle neck segment” value in experiment [4] was determined as 1.03 ± 0.027.

For the compound `Cc1ccccc1N1C(=O)c2cc(S(N)(=O)=O)c(Cl)cc2NC1C` (stereo unspecified) [Metolazone], in experiment [1], the glomerular separation came to 0.86 ± 0.34. Besides, the glomerular width in experiment [2] came to 1 ± 0.062. Also, the “fraction of imaged embryos annotated” value in experiment [3] turned out to be 0.917. For the same compound, in experiment [4], the “pronephric angle neck segment” value was determined as 1.03 ± 0.016.

In experiment [1], `CC(C)NCC(O)c1cc(O)cc(O)c1` (stereo unspecified) [Metaproterenol sulfate, orciprenaline sulfate] had a glomerular separation of 1.08 ± 0.74. This compound showed a glomerular width in experiment [2] of 1.02 ± 0.014. Also, in experiment [3], the “fraction of imaged embryos annotated” value was determined as 0.909. The “pronephric angle neck segment” value in experiment [4] was determined as 1.08 ± 0.07.

Regarding `CC(C)(C)NC(=O)[C@@H]1CN(Cc2cccnc2)CCN1C[C@@H](O)C[C@@H](Cc1ccccc1)C(=O)N[C@H]1c2ccccc2C[C@H]1O` [Indinavir sulfate], the glomerular separation in experiment [1] is 1.35 ± 0.6. The compound also displayed a glomerular width in experiment [2] of 0.851 ± 0.062. In addition, the “fraction of imaged embryos annotated” value in experiment [3] was determined as 1. Moreover, the “pronephric angle neck segment” value in experiment [4] worked out at 1.101 ± 0.002.

In experiment [1], `CCCCOc1ccc(C(=O)CCN2CCCCC2)cc1` [Dyclonine hydrochloride] registered a glomerular separation of 0.982 ± 0.26. The same compound gave a glomerular width in experiment [2] of 1.02 ± 0.071. Also, the “fraction of imaged embryos annotated” value in experiment [3] turned out to be 0.833. Further, the “pronephric angle neck segment” value in experiment [4] is 1.004 ± 0.0035.

For `CS(=O)(=O)c1ccc(C2=C(c3ccccc3)C(=O)OC2)cc1` [Rofecoxib], the glomerular separation in experiment [1] amounted to 0.981 ± 0.22. For the same compound, the glomerular width in experiment [2] amounted to 0.974 ± 0.11. The “fraction of imaged embryos annotated” value in experiment [3] came out at 1. Further, the “pronephric angle neck segment” value in experiment [4] stood at 0.969 ± 0.024.

Consider `O=C1C(CC[S+]([O-])c2ccccc2)C(=O)N(c2ccccc2)N1c1ccccc1` (stereo unspecified) [Sulfinpyrazone], for which the glomerular separation in experiment [1] is 1.21 ± 0.35. Further, in experiment [2], the glomerular width was determined as 1.02 ± 0.03. Besides, the “fraction of imaged embryos annotated” value in experiment [3] came to 0.833. Also, the “pronephric angle neck segment” value in experiment [4] stood at 1 ± 0.012.

In turn, `COc1ccc(C(=O)NCc2cccnc2)cc1C(=O)NCc1cccnc1` [Picotamide monohydrate] returned a glomerular separation in experiment [1] of 0.955 ± 0.31. This compound displayed a glomerular width in experiment [2] of 1.028 ± 0.0052. Moreover, the “fraction of imaged embryos annotated” value in experiment [3] is 0.75. Besides, in experiment [4], the “pronephric angle neck segment” value turned out to be 0.991 ± 0.0099.

Compound `NC(=O)c1cc[n+](CC2=C(C(=O)[O-])N3C(=O)[C@@H](NC(=O)[C@@H](c4ccccc4)S(=O)(=O)O)[C@H]3SC2)cc1` [Cefsulodin sodium salt] gave a glomerular separation in experiment [1] of 0.67 ± 0.22. Further, the glomerular width in experiment [2] came out at 1.08 ± 0.02. The “fraction of imaged embryos annotated” value in experiment [3] turned out to be 0.833. For the same compound, in experiment [4], the “pronephric angle neck segment” value is 0.976 ± 0.034.

For the compound `NCC[C@H](O)C(=O)N[C@@H]1C[C@H](N)[C@@H](O[C@H]2O[C@H](CN)[C@@H](O)[C@H](O)[C@H]2O)[C@H](O)[C@H]1O[C@H]1O[C@H](CO)[C@@H](O)[C@H](N)[C@H]1O` [Amikacin hydrate], the glomerular separation in experiment [1] turned out to be 1.13 ± 0.48. Besides, in experiment [2], the glomerular width was determined as 1.02 ± 0.028. The “fraction of imaged embryos annotated” value in experiment [3] was 0.667. In experiment [4], the “pronephric angle neck segment” value came to 1.04 ± 0.02.

As to `O=C1O[C@H]([C@@H](O)CO)C(O)=C1O` [Ascorbic acid], the glomerular separation in experiment [1] worked out at 1.08 ± 0.33. The glomerular width in experiment [2] came out at 1.01 ± 0.09. For the same compound, in experiment [3], the “fraction of imaged embryos annotated” value was found to be 0.75. Further, the “pronephric angle neck segment” value in experiment [4] amounted to 1.03 ± 0.025.

The compound `Clc1ccc(C(Cn2ccnc2)OCc2c(Cl)cccc2Cl)c(Cl)c1` (stereo unspecified) [Isoconazole] displayed a glomerular separation in experiment [1] of 3.36 ± 1.9. This compound came in with a glomerular width in experiment [2] of 0.669 ± 0.052. Moreover, the “fraction of imaged embryos annotated” value in experiment [3] stood at 0.167. For the same compound, the “pronephric angle neck segment” value in experiment [4] amounted to 1.64 ± 0.076.

`C#Cc1cccc(Nc2ncnc3cc(OCCOC)c(OCCOC)cc23)c1` [Erlotinib]: in experiment [1], the glomerular separation was 0.768 ± 0.23. In experiment [2], this compound yielded a glomerular width of 1.05 ± 0.03. For the same compound, the “fraction of imaged embryos annotated” value in experiment [3] stood at 0.833. Also, the “pronephric angle neck segment” value in experiment [4] stood at 0.994 ± 0.031.

In experiment [1], `CC(=O)O[C@H]1C[C@@H]2CC[C@@H]3[C@H](CC[C@@]4(C)[C@H]3C[C@H]([N+]3(C)CCCCC3)[C@@H]4OC(C)=O)[C@@]2(C)C[C@@H]1N1CCCCC1` [Vecuronium bromide] came in with a glomerular separation of 1.01 ± 0.35. In experiment [2], the glomerular width worked out at 0.967 ± 0.024. The “fraction of imaged embryos annotated” value in experiment [3] worked out at 1. Also, in experiment [4], the “pronephric angle neck segment” value was determined as 1.03 ± 0.028.
